In PubChem BioAssay (EPA / NIEHS):
Where “and” joins values, the source holds several entries; their conditions need not be identical. Equal values may be shown once. The source holds several records for some structures; these can differ, active in one and inactive in another. Calls of active or inactive are those of the source. The calls were made as follows: active = hit-call score of the fitted dose curve at least 0.9, where 1 is the maximum; inactive = score below 0.9.

What was measured:
[1] = read-out: TIMP metallopeptidase inhibitor 1 (TIMP1), TIMP1 (gene 7076); assay: BSK_hDFCGF_TIMP1: BioMAP Diversity Plus: hDFCGF Assay for TIMP metallopeptidase inhibitor 1 (TIMP1) Biomarker Activity (AID 2283062); conditions: primary human foreskin fibroblasts; actives raise or lower the signal
How it was run: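 Human skin fibroblasts (primary), hDFCGF system; compound exposure 24 h; TIMP-1 by ELISA; bidirectional fit vs DMSO negative control; overt cytotoxicity by SRB in parallel wells.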

[2] = read-out: Monokine induced gamma interferon (MIG), CXCL9 (gene 4283); assay: BSK_hDFCGF_MIG: BioMAP Diversity Plus: hDFCGF Assay for Monokine induced gamma interferon (MIG) Biomarker Activity (AID 2283063); conditions: primary human foreskin fibroblasts; actives raise or lower the signal
How it was run: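 Chemicals were added to primary human foreskin fibroblast cultures, which were sampled 24 h later. MIG levels were then quantified by ELISA and responses fitted in both directions relative to DMSO.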

[3] = read-out: Matrix Metallopeptidase 1 (MMP1), MMP1 (gene 4312); assay: BSK_hDFCGF_MMP1: BioMAP Diversity Plus: hDFCGF Assay for Matrix Metallopeptidase 1 (MMP1) Biomarker Activity (AID 2283064); conditions: primary human foreskin fibroblasts; actives raise or lower the signal
How it was run: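 ELISA read-out of MMP1 from human foreskin fibroblasts (primary skin cells), 24 h post-dose. Gain or loss of signal was fitted bidirectionally versus DMSO negative control; cytotoxicity was checked by SRB in parallel cultures.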

[4] = read-out: Vascular cell adhesion molecule 1 (VCAM1), VCAM1 (gene 7412); assay: BSK_hDFCGF_VCAM1: BioMAP Diversity Plus: hDFCGF Assay for Vascular cell adhesion molecule 1 (VCAM1) Biomarker Activity (AID 2283065); conditions: primary human foreskin fibroblasts; actives raise or lower the signal;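 as to AC50: VCAM-1 protein level quantified by ELISA after 24 h chemical exposure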
How it was run: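 Human foreskin fibroblast primary cells, chemical exposure 24 h; VCAM-1 by ELISA; bidirectional fit, DMSO = negative control/baseline.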

[5] = read-out: Plasminogen activator inhibitor-1 (PAI1), SERPINE1 (gene 5054); assay: BSK_hDFCGF_PAI1: BioMAP Diversity Plus: hDFCGF Assay for Plasminogen activator inhibitor-1 (PAI1) Biomarker Activity (AID 2283066); conditions: primary human foreskin fibroblasts; actives raise or lower the signal
How it was run: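 Fibroblasts from human foreskin were treated with test chemical. After 24 h, PAI-1 was measured by ELISA. Activity was fitted in both directions relative to DMSO.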

[6] = read-out: Intercellular Adhesion Molecule 1 (ICAM1), ICAM1 (gene 3383); assay: BSK_KF3CT_ICAM1: BioMAP Diversity Plus: KF3CT Assay for Intercellular Adhesion Molecule 1 (ICAM1) Biomarker Activity (AID 2283067); conditions: primary human keratinocytes with fibroblasts; actives raise or lower the signal
How it was run: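 ICAM-1 levels are measured by ELISA 24 h after dosing a primary human co-culture of keratinocytes and foreskin fibroblasts. Activity in either direction is fitted relative to DMSO vehicle.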

[7] = read-out: Interferon-gamma inducible Protein 10 (IP10), CXCL10 (gene 3627); assay: BSK_KF3CT_IP10: BioMAP Diversity Plus: KF3CT Assay for Interferon-gamma inducible Protein 10 (IP10) Biomarker Activity (AID 2283068); conditions: primary human keratinocytes with fibroblasts; actives raise or lower the signal
How it was run: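 Human keratinocyte plus foreskin fibroblast primary co-culture exposed to test chemical for 24 h; IP-10 measured by ELISA. Concentration-response fitted bidirectionally against DMSO control as baseline.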

[8] = BSK_KF3CT_SRB: Viability Assessment in the BioMAP Diversity Plus: KF3CT Assay (AID 2283069); conditions: primary human keratinocytes with fibroblasts;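 also: total protein by sulforhodamine B staining as a cytotoxicity measure; read 24 h after compound addition; fitted for both signal gain and loss against DMSO baseline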
How it was run: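 SRB read-out at 560 nm (0.1% stain, TCA-fixed cells) gauges overt cytotoxicity in a human skin keratinocyte–fibroblast co-culture 24 h post-dosing. Signal change was fitted bidirectionally relative to DMSO control.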

[9] = read-out: Interleukin-1 alpha (IL1a), IL1A (gene 3552); assay: BSK_KF3CT_IL1a: BioMAP Diversity Plus: KF3CT Assay for Interleukin-1 alpha (IL1a) Biomarker Activity (AID 2283070); conditions: primary human keratinocytes with fibroblasts; actives raise or lower the signal
How it was run: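 Primary skin co-culture (keratinocytes, foreskin fibroblasts), 24 h exposure; ELISA for IL-1a; bidirectional curve fit vs DMSO.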

[10] = read-out: TIMP metallopeptidase inhibitor 2 (TIMP2), TIMP2 (gene 7077); assay: BSK_KF3CT_TIMP2: BioMAP Diversity Plus: KF3CT Assay for TIMP metallopeptidase inhibitor 2 (TIMP2) Biomarker Activity (AID 2283071); conditions: primary human keratinocytes with fibroblasts; actives raise or lower the signal
How it was run: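 Chemicals were dosed onto human skin primary co-cultures of keratinocytes and foreskin fibroblasts, and TIMP-2 was measured by ELISA after 24 hours. Activity in either direction was fitted relative to DMSO.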

Structure (SMILES): CNC(=O)ON=CC(C)(C)SC
- outcome [1]: inactive
- outcome [2]: inactive
- outcome [3]: inactive
- outcome [4]: inactive
- outcome [5]: inactive
- outcome [6]: inactive
- AC50 [7]: 0.428 µM (active)
- outcome [8]: inactive
- AC50 [9]: 1.34 µM (active)
- outcome [10]: inactive

Structure (SMILES): CON(C)C(=O)Nc1ccc(Cl)c(Cl)c1
- outcome [1]: inactive
- outcome [2]: inactive
- outcome [3]: inactive
- outcome [4]: inactive
- outcome [5]: inactive
- outcome [6]: inactive
- outcome [7]: inactive
- outcome [8]: inactive
- outcome [9]: inactive
- outcome [10]: inactive

Structure (SMILES): Cc1cc(Cl)ccc1OCC(=O)O
- outcome [1]: inactive
- outcome [2]: inactive
- outcome [3]: inactive
- outcome [4]: inactive
- outcome [5]: inactive
- outcome [6]: inactive
- outcome [7]: inactive
- outcome [8]: inactive
- outcome [9]: inactive
- outcome [10]: inactive

Structure (SMILES): CCCCOC(=O)c1ccccc1C(=O)OCCCC
- outcome [1]: inactive
- outcome [2]: inactive
- outcome [3]: inactive
- AC50 [4]: 14 µM (active)
- outcome [4]: inactive
- outcome [6]: inactive
- outcome [7]: inactive
- outcome [8]: inactive
- outcome [9]: inactive
- outcome [10]: inactive

Structure (SMILES): COc1cnc(OC)n2nc(NS(=O)(=O)c3c(OCC(F)F)cccc3C(F)(F)F)nc12
- AC50 [1]: 20 µM (active)
- outcome [1]: inactive
- outcome [2]: inactive
- outcome [3]: inactive
- outcome [4]: inactive
- outcome [6]: inactive
- AC50 [7]: 34.2 µM (active)
- outcome [7]: inactive
- outcome [8]: inactive
- outcome [9]: inactive
- outcome [10]: inactive

Structure (SMILES): N#Cc1nn(-c2c(Cl)cc(C(F)(F)F)cc2Cl)c(N)c1S(=O)C(F)(F)F (centres undefined)
- outcome [1]: inactive
- outcome [2]: inactive
- outcome [3]: inactive
- outcome [4]: inactive
- outcome [5]: inactive
- outcome [6]: inactive
- AC50 [7]: 29.1 µM (active)
- outcome [8]: inactive
- outcome [9]: inactive
- outcome [10]: inactive

Structure (SMILES): CCOP(=S)(OCC)SCn1c(=O)oc2cc(Cl)ccc21
- outcome [1]: inactive
- outcome [2]: inactive
- AC50 [3]: 2.15 µM (active)
- AC50 [4]: 15.6 µM (active)
- AC50 [6]: 7.36 µM (active)
- outcome [7]: inactive
- outcome [8]: inactive
- outcome [9]: inactive
- outcome [10]: inactive

Structure (SMILES): COC(=O)N(OC)c1ccccc1COc1ccn(-c2ccc(Cl)cc2)n1
- outcome [1]: inactive
- outcome [2]: inactive
- AC50 [3]: 4.62 µM (active)
- outcome [4]: inactive
- AC50 [5]: 2.46 µM (active)
- outcome [6]: inactive
- AC50 [7]: 6.72 µM (active)
- outcome [8]: inactive
- AC50 [9]: 3.97 µM (active)
- outcome [10]: inactive

Structure (SMILES): CCOC(=O)C(Cl)Cc1cc(-n2nc(C)n(C(F)F)c2=O)c(F)cc1Cl (centres undefined)
- outcome [1]: inactive
- outcome [2]: inactive
- outcome [3]: inactive
- outcome [4]: inactive
- outcome [5]: inactive
- outcome [6]: inactive
- outcome [7]: inactive
- outcome [8]: inactive
- outcome [9]: inactive
- outcome [10]: inactive

Structure (SMILES): CC(C)(C)c1ccc(CSc2cnn(C(C)(C)C)c(=O)c2Cl)cc1
- outcome [1]: inactive
- outcome [2]: inactive
- outcome [3]: inactive
- AC50 [4]: 31.6 µM (active)
- outcome [6]: inactive
- AC50 [7]: 31.3 µM (active)
- AC50 [8]: 20 µM (active)
- AC50 [9]: 6.93 µM (active)
- AC50 [10]: 22.9 µM (active)

Structure (SMILES): COC(=O)C=C(C)OP(=O)(OC)OC
- AC50 [1]: 0.273 µM (active)
- outcome [2]: inactive
- outcome [3]: inactive
- outcome [4]: inactive
- outcome [5]: inactive
- outcome [6]: inactive
- outcome [7]: inactive
- outcome [8]: inactive
- outcome [9]: inactive
- outcome [10]: inactive

Structure (SMILES): CCCN(CCC)c1c([N+](=O)[O-])cc(S(N)(=O)=O)cc1[N+](=O)[O-]
- AC50 [1]: 33.5 µM (active) and 34 µM (active)
- outcome [1]: inactive
- AC50 [2]: 32 µM (active) and 34.1 µM (active)
- outcome [2]: inactive
- AC50 [3]: 33.6 µM (active) and 348 nM (active)
- outcome [3]: inactive
- AC50 [4]: 32.7 µM (active) and 35.6 µM (active)
- outcome [4]: inactive
- outcome [6]: inactive
- outcome [7]: inactive
- AC50 [8]: 34.6 µM (active)
- outcome [8]: inactive
- outcome [9]: inactive
- AC50 [10]: 34.6 µM (active)
- outcome [10]: inactive

Structure (SMILES): Cc1c(F)c(F)c(COC(=O)C2C(/C=C(\Cl)C(F)(F)F)C2(C)C)c(F)c1F (centres undefined)
- outcome [1]: inactive
- outcome [2]: inactive
- AC50 [3]: 1.22 µM (active)
- outcome [4]: inactive
- outcome [5]: inactive
- outcome [6]: inactive
- outcome [7]: inactive
- outcome [8]: inactive
- outcome [9]: inactive
- outcome [10]: inactive
